Source: PubChem
The full list was thinned out, with hits kept by preference.
KDM5B inhibitor: inhibitors of human KDM5B histone demethylase; Q9UGL1; KDM5B demethylase, FDH-coupled NADH fluorescence (FDH is formaldehyde dehydrogenase); Potency, µM (highest dose often 57.7 µM), hits mostly inhibitors; 220,000 tested, 2.6% active; active = well fitted inhibition curve with a large enough effect; also: 0% is about no effect; nearly all actives have a fitted effect of over 70% in size
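Compound dilutions met 200 nM (final) KDM5BΔAP for 10 min at room temperature before substrate addition. The substrate mix held 12.5 µM H3K4me3 with cofactors 25 µM α-ketoglutarate and 50 µM Fe²⁺. NADH signal gain over 30 min defined activity.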
An asterisk follows results filed as active; i = inactive. Potency is read from the fitted curve at half-maximal effect.

SMILES	KDM5B inhibitor
CNC(=O)[C@H]1C[C@H](Oc2cccnc2)CN1S(=O)(=O)Cc1ccccc1F	i
CC1CCC2(CC1)NC(=O)N(CC(=O)Nc1ccccc1C(F)(F)F)C2=O (centres undefined)	i
Cc1sc2c(c1C)CN(C(C)C)CN2C(=O)c1ccccc1	i
O=C(NCC1CCCO1)N1CCc2c(nc3cc(-c4ccccc4Cl)[nH]n3c2=O)C1 (centres undefined)	20µM*
CCc1nc(CN2CCOc3c(O)cc(-c4nc(C)cnc4C)cc3C2)no1	i
CN1CCN(Cc2ccc(Nc3cnc4ccc(-c5ccccc5)nn34)cc2)CC1	i
Cc1cc(C(=O)NCC2Cn3cccc3CN2C)nn1C (centres undefined)	25.1µM*
Cn1nc(OC(C)(C)C(=O)NCCOc2ccccc2)c2cc(CN3CCCC3)ccc21	39.8µM*
c1ccc(CCc2nc3nccc(-c4ccncc4)n3n2)cc1	i
NC(=O)c1cccc(CN2CCC3(Cc4ccccc4N(C(=O)c4ccc(Cl)cc4)C3)C2)c1 (centres undefined)	i
CCCCCn1nc(C(=O)NCC(=O)Nc2cccc(C)c2C)c2ccccc2c1=O	i
CCCOCCCNC(=O)c1c(C)noc1-c1ccc(C(C)(C)C)cc1	i
CC(C)Cc1nc(C#N)c(NCC(c2cccs2)N2CCOCC2)o1 (centres undefined)	i
CC(C)(C)c1nc(C(=O)NCc2cccnc2)n2ccncc12	100µM*
COCC1CN(S(=O)(=O)c2cccc(C)c2)CC12CCOCC2 (centres undefined)	i
CCOc1ccc(NC(=O)Cc2cc(Cl)c3c(c2)OCCCO3)cc1S(=O)(=O)N1CCCC1	i
Cn1c(NCCCO)nc2c1c(=O)n(Cc1ccc(Br)cc1)c(=O)n2C	i
CN1CCN(CCCNC(=O)CN2CC3CC(C2)[C@H]2CCCC(=O)N2C3)CC1 (some centres undefined)	i
COCCOc1ccc(-c2noc([C@@H]3CCCN3Cc3c[nH]c4ccccc34)n2)cn1	i
Cc1cccc(C)c1NC(=O)c1cccc(N(C)C)c1	i
CC(C)C(NC(=O)C1CCC1)C(=O)N1CCN(c2ccccn2)CC1 (centres undefined)	22.4µM*
CCN1CCC2(Cc3ccccc3CN(C(=O)C3CCCC3)C2)C1 (centres undefined)	i
CC(C)(C)c1nc(C(=O)NCc2cccnc2)n2ccccc12	100µM*
O=C(NCC1CCCO1)Nc1c(NC2CCCCC2)c2ccccc2oc1=O (centres undefined)	i
CNC(=O)c1ccc(OCc2nnc(C(C)(C)C)o2)cc1	i
SMILES	KDM5B inhibitor
Cc1cc(C)c(C(=O)O)c(N2CCC3(CC2)C(C(=O)O)CC(=O)N3C)n1 (centres undefined)	i
COc1cccc(C(=O)N[C@@H]2CN(Cc3cccnc3)C[C@H]2CN(C)C)c1	i
O=C(C1CCCCCC1)N1CCC(n2cc(C3CCCCC3)nn2)CC1	i
CCCS(=O)(=O)N1CCCC1C(=O)NC1CCCCC1 (centres undefined)	i
CC(NC(=O)c1ccc(Cl)c(Cl)c1)C1CC2CCC1C2 (centres undefined)	i
O=C(Cc1ccccc1Cl)NNC(=O)C1CCCCC1	i
O=C(NCc1cccnc1)c1ccc2c(c1)N(Cc1ccccc1F)C(=O)c1ccccc1S2=O (centres undefined)	i
Cc1ccc(S(C)(=O)=O)cc1C(=O)OCC(=O)C(C)(C)C	i
Cc1ccc(CCNC(=O)c2cc(-c3ccncc3)nc3ccccc23)cc1	i
CCOCCOC(C)C(=O)N(CC(=O)OCC)CC(C)C (centres undefined)	i
Cn1nc(C2CCN(C(=O)Nc3ccc(Cl)cc3)CC2)[nH]c1=O	i
CSc1ccc(/C=C/C(=O)c2ccc(NC(=O)c3ccccc3Cl)cc2)cc1	i
Cn1ccnc1C(=O)N1CCC(N2C(=O)C3(CCCC3)C2c2ccccc2)CC1 (centres undefined)	i
COc1cccc(CNC(=O)c2cc(C)cc(C)c2)c1	i
CN1CC(=O)N(C2CCNC2)Cc2c1ncnc2N(C)Cc1ccc(F)cc1 (centres undefined)	i
CC(C)c1noc(-c2cccn3c(CNC(=O)c4ccc(Cl)cc4)nnc23)n1	25.1µM*
CSCC(=O)N[C@H]1CCN2C(=O)c3cc(-c4ccc(Cl)cc4)ccc3NC(=O)[C@H]12	28.2µM*
O=C(NCc1cccnc1)c1ccc(C2CCCCC2)cc1	i
CCN(Cc1ccccc1)C(=O)C1CCCN(C2CCN(C(=O)C3CC3)CC2)C1 (centres undefined)	i
Cc1ccc(NC(=O)c2cccc(N(C)C)c2)c(C)c1	i
CCC1Oc2ccc(NC(=O)Cc3ccc(OC)cc3)cc2CN(Cc2ccc(OC)cc2)C1=O (centres undefined)	i
O=C(Nc1c(-c2ccc(F)cc2)nc2sccn12)c1ccc(S(=O)(=O)N2CCOCC2)cc1	i
Cc1cc(NC(=O)c2nc3ccccc3nc2NCc2ccccc2)ccc1Br	i
C=CCNC(=O)N1CCOC(CN(CC(C)C)C(=O)c2cccc(OC)c2)C1 (centres undefined)	i
Cc1ccc(NC(=O)c2sc(-n3nc(C)c(Cl)c3C)nc2C)c(C)c1	i
N#Cc1cccc(CN[C@H]2[C@H](O)[C@H](O)C[C@@H]2c2cccnc2)c1	i
